Assay outcomes: PubChem, National Center for Advancing Translational Sciences (NCATS)
Caspase-7 inhib – caspase-7 (human) inhibition, allosteric or competitive. P55210. recombinant caspase-7, Ac-DEVD-AFC fluorescence rate. Potency, µM (top dose mostly 57.5 µM), hits mostly inhibitors. hit rate 0.02% among 75,000. AID 889; active = well fitted inhibition curve with a large enough effect in the main read-out, with a control signal flat, not every such curve was filed as active; inconclusive = small, poorly fitted or top-dose-only effect, or a change in a side signal
15-hLO inh – blocks human 15-lipoxygenase activity; purified 15hLO-1, xylenol orange hydroperoxide absorbance; Potency, µM (series often up to 57.1 µM), usual class: inhibitors; hit rate 1.4% among 74,000; AID 887; also: nearly all actives have a fitted effect of over 55% in size
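Compounds were preincubated 15 min at room temperature with 40 nM purified human enzyme (25 mM Hepes pH 7.5, 0.01% Triton X-100); 50 uM arachidonic acid reacted 6 min. Fe-xylenol orange detection, 30 min, absorbance ratio 573/405 nm.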
BRCT inh green – inhibitors of human BRCA1 BRCT-phosphoprotein interaction (green fluorophore) | P38398 | hit rate 0.05% among 75,000 | Potency, µM (series often up to 76.9 µM), actives largely listed as inhibitors | BRCA1 BRCT-phosphopeptide binding, green fluorescence polarization
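Compounds were incubated for 12 min at room temperature with a complex of 100 nM fluorescein-tagged pBACH1 decapeptide and 250 nM His-tagged BRCT protein. Buffer was phosphate pH 7.3 with EDTA, DTT and Tween 20. Disruption of binding lowers the polarization signal.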
Caspase-1 inhib – caspase-1 (human) inhibition, allosteric or competitive | Potency, µM (highest dose often 57.5 µM), actives largely listed as inhibitors | Caspase-1 enzyme, Ac-WEHD-AFC fluorogenic rate | P29466 | hit rate 0.03% among 75,000
USP2a inhib – USP2a (human) protease inhibition. Potency, µM (doses to about 38.3 µM), hits mostly inhibitors. USP2a enzymatic assay, qHTS inhibition. O75604. AID 927. hit rate 0.1% among 60,000; also: nearly all actives have a fitted effect of over 60% in size
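20 nM USP2 core + cpd, 30 min RT; add 20 nM Ub-PLA2/20 uM NBD C6-HPC; read Ex460/Em535 at 0 h and 2.5 h. Normalized to NEM; qHTS curve fit/classification.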
BRCT inh red – disrupts BRCA1 BRCT binding to phosphoprotein, red fluorophore readout. BRCT-phosphopeptide binding, red fluorescence polarization. Potency, µM (top dose mostly 76.9 µM), usual class: inhibitors. hit rate 0.03% among 75,000
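Rhodamine-labelled pBACH1 10-mer (100 nM) bound to BRCT domain (100 nM) at pH 7.3; compounds incubated 12 min room temperature, polarization read. Free peptide defines full inhibition; unlabelled decapeptide titrated as control.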
Hits are given with their value; n = inactive; u = inconclusive; x = no result given; ! = not confirmed by another sample; [ ] = dose if it differs, or a comment. Compounds with a hit are over-represented: about 1.5% of the library has one in this group of screens. Unless noted, calls follow the shape of the dose curve; as a rule, active = well fitted curve in the direction sought with a large enough effect; inconclusive = small, poorly fitted or top-dose-only effect, or another doubt; inactive = no such curve, though single readings can be large; an effect the other way counts as inactive or inconclusive.

SMILES | Caspase-7 inhib | 15-hLO inh | BRCT inh green | Caspase-1 inhib | USP2a inhib | BRCT inh red
COc1cc2c(cc1O)-c1c(O)c(OC)cc3c1[C@H](C2)N(C)CC3 | n | n | n | 32µM | x | n
Ic1ccccc1CN[C@@H]1C2CCN(CC2)[C@H]1C(c1ccccc1)c1ccccc1 | n | n | n | n | n | n
CC[C@H](CO)NC(=O)[C@@H]1C=C2c3cccc4c3c(cn4C)C[C@@H]2N(C)C1 | n | n | n | n | n | n
Fc1ccc(C(OCCN2CCN(CCCc3ccccc3)CC2)c2ccc(F)cc2)cc1 | n | n | n | n | n | n
N#CS.N=C=S.N=C=S.[Cu].[NH2-].[NH2-].[NH2-].[NH2-].c1ccc2ncccc2c1 | n[11.5 µM] | 2.5µM | n[15.4 µM] | n[11.5 µM] | x | n[15.4 µM]
CCCN1CCC[C@H](c2cccc(C#N)c2)C1 | n | n | n | u | n | n
O=C1NC(=O)C(=O)C(=O)N1 | n | n | n | n | 10µM | n
C/C=C(\C)C(=O)O[C@@H]1C(C)=C2[C@H]([C@@H]1OC(=O)CCCCCCC)[C@@](C)(OC(C)=O)C[C@@H](OC(=O)CCC)[C@@]1(O)[C@H]2OC(=O)[C@]1(C)O | n | 20µM | n | n | n | n
O=C1C(Cl)=C(Cl)C(=O)C(Cl)=C1Cl | n | 0.16µM | n[3.08 µM] | n | n | n
COC(=O)[C@H](N)CCCN=C(N)N[N+](=O)[O-] | n | n | n | n | n | n
O=C(NC(=O)c1c(F)cccc1F)Nc1cc(Cl)c(OC(F)(F)C(F)C(F)(F)F)cc1Cl (centres undefined) | n | 16µM | n[3.08 µM] | n | n | n
CC1=CC(=O)NP(=O)(Oc2ccc3ccccc3c2)N1 (centres undefined) | n | 13µM | n | n | x | n
C[C@H](N)[C@H](O)c1ccc(O)c(O)c1 | n | 3.2µM! | n | n | n | n
CCn1c(N)c(C(=O)NC)sc1=S | n | 4µM | n | n | n | n
COc1ccc(C2=NCC(=O)N(CC(=O)NCc3ccco3)c3sc4c(c32)CCCC4)cc1 | n | u | n | n | n | n
CC(C)(C)c1ccccc1O | n | n | n | n | x | n
NC[C@H](O)c1cc(O)c(O)cc1F | n | n | n | n | n | n
Nc1c(C(=O)NCCN2CCOCC2)c2nc3ccccc3nc2n1Cc1ccco1 | u | 13µM | n | x | n | n
Cn1ncnc2c(=O)n(C)c(=O)nc1-2 | u | n | n | 13µM | n | n
COc1cc2c(cc1OC)[C@@H]1C(=O)c3ccc(OC)c(CC=C(C)C)c3OC1CO2 (some centres undefined) | n | 16µM | n | n | n | n
CC(=O)Nc1nnc(SCC(=O)NCCOc2ccccc2)s1 | n | u | n | n | 7.9µM | n
CC(C)(C)c1cc(O)ccc1O | n[11.5 µM] | 20µM | n[15.4 µM] | n | x | n
C=CCc1c(C)[nH]c(=S)c(C#N)c1C | n | 16µM | n | n | n | n
C[C@@H]1[C@H]2C=C[C@@H]1[C@@H](c1c3ccc(=O)c(O)c-3oc3c(O)c(O)ccc13)[C@@H]2C(=O)O | n[11.5 µM] | u | u | n[11.5 µM] | x | u
O=c1c2ccccc2nc(CSc2ncnc3nc[nH]c23)n1-c1ccccc1 | n | n | n | n | n | n
SMILES | Caspase-7 inhib | 15-hLO inh | BRCT inh green | Caspase-1 inhib | USP2a inhib | BRCT inh red
O=c1cc(-c2ccc(O)c(O)c2)oc2cc(O)cc(O)c12 | n | 2.5µM | n | n | n | n
O=C(O)[C@@H](O)[C@@H](O)[C@@H]1[O][Sb][O][C@@H]1CO | n[11.5 µM] | n[11.4 µM] | n[15.4 µM] | n[11.5 µM] | x | n[15.4 µM]
O=C(O)c1cc[c]([Hg][S]c2ncnc3nc[nH]c23)cc1 | n[11.5 µM] | 0.79µM | n[15.4 µM] | n[11.5 µM] | x | n[15.4 µM]
CC1/C=C/C=C/CC/C=C/C=C/C=C/C=C/C(OC2OC(C)C(O)C(N)C2O)CC2O[C@](O)(CC(O)C(O)CCC(O)CC(O)CC(O)CC(=O)OC(C)C(C)C1O)CC(O)C2C(=O)O (some centres undefined) | n | n | n[3.08 µM] | n | n | n
COc1ccc2c(c1)[C@]13CCCC[C@@H]1[C@H](C2)NCC3 | n | n | n | n | n | n
C=CCN1C[C@@H](C)N([C@H](c2ccc(C(=O)N(CC)CC)cc2)c2cccc(OC)c2)C[C@H]1C | n | n | n | n | n | n
CO[C@@H]1CC=C2CCN3CCC4=C(CC(=O)OC4)[C@]23C1 | n | n | n | n | n | n
C[C@]12Cc3cn4c(nc3C=C1CC[C@H]1[C@@H]2CC[C@@]2(C)[C@H]1CC[C@@]2(O)C#N)nc1ccccc14 | u | n | n | n | n | n
CC(C)CC(N(C)C)C1(c2ccc(Cl)cc2)CCC1 (centres undefined) | n | 20µM! | n | n | n | n
CC(C)(O)[C@H]1[C@H]2OC(=O)[C@@H]1[C@]1(O)C[C@H]3O[C@]34C(=O)O[C@H]2[C@]14C (tested in a mixture with another compound) | n | n | n | n | n | n
Cc1cccc(C2=NCC(=O)N(CC(=O)NCc3ccco3)c3sc4c(c32)CCCC4)c1 | n | 25µM | n | n | n | n
COCc1cc(C)c(C#N)c(=S)[nH]1 | n | 1.6µM | n | n | n | n
O=C(O)[C@H]1[C@H](C(=O)O)[C@H]2CC[C@@H]1O2 | n | n | n | n | n | n
CC(C)[N+](=O)[O-] | n | n | n | n | x | n
CC(=O)OCC1=C(C(=O)O)N2C(=O)[C@@H](N)[C@@H]2SC1 | n | n | n | n | n | n
C[C@@H](O)CN(CCN(C[C@@H](C)O)C[C@@H](C)O)C[C@@H](C)O.O=[N+]([O-])O.[Cu] | n[11.5 µM] | 4µM | n[15.4 µM] | n[11.5 µM] | x | n[15.4 µM]
C[C@H]1[C@@H](O)[C@@H](C)/C=C\C=CCC\C=C/C=C\C=C/C=C[C@@H](O[C@H]2O[C@@H](C)[C@@H](O)[C@@H](N)[C@@H]2O)C[C@@H]2O[C@@](O)(C[C@@H](O)[C@H]2C(=O)O)C[C@@H](O)[C@@H](O)CC[C@@H](O)C[C@@H](O)C[C@@H](O)CC(=O)O[C@H]1C | n | 7.9µM | n | n | n | n
CC(=O)OCC1=C(C(=O)[O-])N2C(=O)[C@@H](NC(=O)CCC[C@@H](N)C(=O)[O-])[C@@H]2SC1.[Zn+2] | n | 25µM | n | n | n | n
CC(C)N[C@@H](C)Cc1ccc(I)cc1 | n | n | n | n | n | n
c1ccc(CCCN2CCN(CCOC(c3ccccc3)c3ccccc3)CC2)cc1 | n | 25µM | n | n | n | n
CCCCn1c(N)c(C(=O)NCCN2CCOCC2)c2nc3ccccc3nc21 | u | n | n | x | n | n
NC(N)=Nc1ccc2[nH]c3c(c2c1)C[C@]1(O)[C@@H]2Cc4ccc(O)c5c4[C@]1(CCN2CC1CC1)[C@H]3O5 | n | 1.3µM | n | n | n | n
N[C@@H]1CCc2cc(O)c(O)cc2C1 | n | n | n | n | n | n
